Six1-Eya2 blk = inhibitors of human Six1/Eya2 interaction | Q15475+O00167 | AlphaScreen GST-Six1/His-Eya2 binding, biochemical; hits give low values | activity change, % (test concentration not listed) | 0.56% of 360,000 active; in the data active = activity change below about -65%; inconclusive = mostly about -30% to -63%; also: % is scaled to controls: 0 for no effect and ±100 for the full control effect
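AlphaScreen with GST-Six1 and His-Eya2 (5X mix: 250 nM and 500 nM), glutathione donor and nickel acceptor beads; buffer 50 mM Tris pH 8.0, 300 mM NaCl, 1 mM TCEP; 1 h at 37 C in the dark.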
CtBP-E1A blk = blocks the CtBP interaction with E1A. activity change, % (concentration not given with the values). 0.49% of 340,000 active. AlphaScreen GST-E1A/His-CtBP binding, 1536-well; hits give low values. AID 651724; in the data active = activity change below about -65%; inconclusive = mostly about -30% to -63%; also: % is scaled to controls: 0 for no effect and ±100 for the full control effect
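Homogeneous bead-based format: GST-tagged E1A captured on glutathione donor beads, His-tagged CtBP on nickel acceptor beads; compounds precede bead addition by 2 h at 37 °C.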
RORgamma inh = blocks mouse ROR gamma transcriptional activity; AID 2551; Potency, µM (titrated, usually from 53.6 µM), inactives show at the highest dose activity change, negative = inhibition, most hits filed as inhibitors; Drosophila S2 Gal4-RORgamma UAS-luciferase reporter, 20 h; 5.4% of 310,000 active; also: potency is read from the fitted curve at half-maximal effect; % is scaled to controls: 0 for no effect and ±100 for the full control effect; nearly all actives have a fitted effect of over 60% in size
Target sequence (P51450 whole entry, looked up, the tested form may be a part): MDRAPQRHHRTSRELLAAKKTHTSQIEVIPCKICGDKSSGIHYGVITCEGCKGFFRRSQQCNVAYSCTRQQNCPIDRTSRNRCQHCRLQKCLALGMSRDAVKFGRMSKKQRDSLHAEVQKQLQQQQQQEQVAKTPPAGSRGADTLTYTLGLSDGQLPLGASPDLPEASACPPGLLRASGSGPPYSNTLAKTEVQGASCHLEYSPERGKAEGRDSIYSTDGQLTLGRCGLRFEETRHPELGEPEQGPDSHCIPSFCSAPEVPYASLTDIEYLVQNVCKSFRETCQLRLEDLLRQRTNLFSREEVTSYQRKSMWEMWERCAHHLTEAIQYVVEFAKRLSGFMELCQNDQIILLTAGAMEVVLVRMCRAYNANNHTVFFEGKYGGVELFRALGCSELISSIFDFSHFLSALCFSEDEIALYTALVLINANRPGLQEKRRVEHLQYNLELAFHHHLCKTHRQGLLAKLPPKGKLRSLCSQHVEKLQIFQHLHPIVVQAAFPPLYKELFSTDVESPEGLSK
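Luciferase reporter read in Schneider cells carrying Gal4-RORγ (mouse) and UAS-Photinus luciferase; cells given compound 1 h before 700 uM copper sulfate induction, then incubated 20 h at ambient temperature.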
CBFb-RUNX1 inh = CBF-beta/RUNX1 interaction disruption. AlphaScreen CBFb-His/RUNX1-biotin binding, biochemical. Potency, µM (top dose mostly 59.8 µM), without a hit: at the highest dose activity, negative = inhibition, actives largely listed as inhibitors. 230,000 tested, under 10 active. AID 1477; also: % of control where 0% means no effect
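CBFb-His/RUNX1-biotin, 30 nM each, preincubated 20 min RT; compound 15 min RT; Ni + streptavidin beads 50 ng each, 90 min RT; AlphaScreen read.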
VP16 counter = counter-screen for ROR gamma inhibitors: Gal4-VP16 reporter. 3.5% of 310,000 active. Potency, µM (doses to about 53.6 µM), for inactives: top-dose activity, negative = inhibition, most hits filed as inhibitors. Drosophila S2 Gal4-VP16 UAS-luciferase, luminescence, 20 h. AID 2546;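 also: Gal4-VP16 expression switched on by copper sulfate through the metallothionein promoter; potency is read from the fitted curve at half-maximal effect; % is scaled to controls: 0 for no effect and ±100 for the full control effect; nearly all actives have a fitted effect of over 50% in size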
MBNL1-CUG inh = MBNL1-poly(CUG) RNA binding inhibition; Q9NR56; TR-FRET MBNL1-His/biotin-(CUG)12 binding, 665/545 ratio; Potency, µM (top dose mostly 57.5 µM), without a hit: at the top dose activity change, negative = inhibition, usual class: inhibitors; 0.036% of 280,000 active; active = well fitted inhibition curve with a large enough effect in the signal ratio, with a control signal flat, not every such curve was filed as active; inconclusive = small, poorly fitted or top-dose-only effect, or effect the other way, or a change in a side signal; inactive = no such curve, though single readings can be large or run the other way; the % refers to the signal ratio; also: potency is read from the fitted curve at half-maximal effect; % is scaled to controls: 0 for no effect and ±100 for the full control effect
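His-tagged MBNL1 binding to biotinylated (CUG)12 RNA was measured by TR-FRET using terbium anti-His antibody (0.055 ng/ul final) and streptavidin-XL665 (5 nM final). Compounds were titrated 92 nM to 58 uM; 60 min at room temperature.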
Numbers without * were called inactive; ? = inconclusive; . = no result given; [ ] = remark or other dose. Hits are enriched below; roughly 5.5% of the tested compounds scored in any of these assays. Unless noted, calls follow the shape of the dose curve; as a rule, active = well fitted curve in the direction sought with a large enough effect; inconclusive = small, poorly fitted or top-dose-only effect, or another doubt; inactive = no such curve, though single readings can be large; an effect the other way counts as inactive or inconclusive.

SMILES | Six1-Eya2 blk | CtBP-E1A blk | RORgamma inh | CBFb-RUNX1 inh | VP16 counter | MBNL1-CUG inh
CC1CN(C(=S)NC(=O)c2ccccc2)CC(C)O1 (centres undefined) | 1.5 | 4.5 | 3.55µM* | . | 3.16µM* | -4.1%
CC(=O)NC(=S)Nc1cccc2ccc(C)nc12 | 0.8 | -2.9 | 2.82µM* | 2.8% | 12.6µM* | 12.2%
O=C(O)c1c(Cl)c(Cl)c(Cl)c(Cl)c1-c1c2cc(I)c(=O)c(I)c-2oc2c(I)c(O)c(I)cc12 | . | . | 14.1µM* | . | ? | .
COC(=O)CC(=O)CSc1nc2c(cc1C#N)CCC2 | -1.2 | 0.0 | ? | 5.6% | 17.8µM* | ?
C=C(C)C1CC=C(C)/C(=N/NC(=S)Nc2ccccc2)C1 (centres undefined) | -8.7 | -12.3 | 1.12µM* | 7.5% | 1.12µM* | 0.6%
CC1(C)CC(=O)C=C(c2ccc(F)nc2)C1 | 10.3 | -21.0 | . | . | . | .
Cc1c(/C=N/NC(=O)c2sc3ccccc3c2Cl)cnn1C | -20.1 | ? | 2µM* | -14.9% | 11.2µM* | 11.5%
CC(=O)N/N=C/c1c(C)[nH]n(-c2ccccc2)c1=O | -73.3* | -67.6* | 5.01µM* | ? | 11.2µM* | -2.9%
Clc1ccc(NN(Cc2ccncc2)c2ccc(Cl)cc2)cc1 | -10.6 | 1.7 | . | . | . | .
CCCCC(=O)Nc1nnn(CCC)n1 | -0.9 | 0.0 | 15.3% | 5.8% | 5.9% | -3.9%
C/C(CC(=O)Nc1ccc(N(C)C)cc1)=N\NC(=O)C(=O)NCc1ccccc1 | -15.8 | -6.5 | 25.3% | -26.5% | -6.6% | .
COc1cccc(Nc2ncc3ncc(=O)n(CCC#N)c3n2)c1 | . | . | ? | . | 12.2% | .
CC(Sc1nc2c(c(=O)[nH]1)CCCC2)C(=O)Nc1ccc(S(N)(=O)=O)cc1 (centres undefined) | -0.3 | 5.1 | -8.7% | . | -4.4% | -6.6%
C/C(=N\NC(N)=S)C1(C)CCCCC1 | 2.8 | 5.8 | 3.55µM* | 6.7% | 8.91µM* | 0.4%[11.5 µM]
S=c1[nH]nc([C@@H]2C[C@H]2c2ccccc2)n1-c1ccccc1 | -12.8 | 14.7 | 2.82µM* | 0.3% | 3.98µM* | -17.2%
COC(=O)c1cc(=O)n(Cc2ccc(OC)c(OC)c2)c(=Nc2ccc(F)cc2)s1 | 1.9 | -2.0 | ? | -15.4% | ? | 0.4%
Cc1noc(NS(=O)(=O)c2ccc(NC(=O)CSc3nnc4c(n3)[nH]c3ccccc34)cc2)c1C | -88.5* | -90.2* | 29.2% | -5.3% | -4.2% | .
COc1cc(C(=O)Nc2ccc3c(c2)N(C(=O)CCN(C)C)c2ccccc2CC3)cc(OC)c1OC | 1.2 | -1.4 | -18.1% | 0.3% | 14.5% | -6.7%
Cc1ccc(N(CC(=O)NC2CCCC2)C(=O)CNC(=O)c2cccs2)cc1C | 1.0 | -1.1 | -19.3% | . | -3.5% | -5.8%
Cc1ccc(-n2c(Cl)c(Cl)nc(Cl)c2=O)cc1 | -8.3 | -15.2 | 2.82µM* | 5.3% | 5.01µM* | ?
COc1ccc(C(O)c2nc3ccccc3s2)cc1 (centres undefined) | . | . | 26.9% | 1.3% | 2.7% | 1.6%
Cc1occc1C(=O)NNC(=O)c1ccc(Br)o1 | 3.4 | 4.6 | 7.8% | 9.9% | -11.8% | -5.4%
Cn1ccnc1SCc1ccc([N+](=O)[O-])cc1 | -2.0 | 1.2 | -26.7% | 1.9% | 1.8% | ?
COc1ccc2nc(N3C(=O)/C(=C/c4ccccc4)NC3=S)sc2c1 | -6.2 | 0.3 | 1.41µM* | 4.8% | 1.41µM* | .
Cc1ccc(NC(=S)Nc2ccccn2)c(C)c1 | -1.8 | -3.3 | 0.794µM* | -4.0% | 6.31µM* | 7.4%
SMILES | Six1-Eya2 blk | CtBP-E1A blk | RORgamma inh | CBFb-RUNX1 inh | VP16 counter | MBNL1-CUG inh
CC1(C)NC(=O)N(CCC(=O)Nc2ccc(C(C)(C)C)cc2)C1=O | 5.1 | 0.0 | . | . | . | .
Fc1ccc(-c2n[nH]c(=S)n2/N=C/c2c[nH]c3ccccc23)cc1 | -17.4 | -12.4 | ? | -9.5% | -0.3% | 123.7%
Cc1ccc(COc2ccccc2C(=S)N2CCCC2)cc1 | -4.4 | 0.6 | 15.8µM* | 9.6% | ? | 1.0%
CCOc1ncccc1C(=O)NNC(=O)c1csc(N2CCOCC2)n1 | 0.1 | 2.4 | . | . | . | .
Cc1ccc(NC(=O)CSc2nc3nc(C)c(Br)cc3[nH]2)cc1F | 6.5 | . | -29.9% | . | -28.7% | 28.0%
CNc1cccc2c1C(=O)c1ccccc1C2=O | -87.5* | -2.6 | -22.5% | . | -4.4% | ?
COc1ccccc1-n1c(CCn2nc(C)c(Br)c2C)n[nH]c1=S | 9.5 | 6.7 | 10µM* | -3.0% | ? | -13.7%
CC(=O)Nc1nc(=S)n(-c2ccccc2)[nH]1 | 1.2 | -0.8 | ? | -2.4% | -15.0% | -1.0%
CC(C)c1nnc(NC(=O)c2nc(S(=O)(=O)Cc3ccccc3F)ncc2Cl)s1 | -13.3 | -23.0 | 7.94µM* | . | 3.55µM* | 15.4%
CC(C)Oc1cccc(C(=O)Nc2nnc([C@H]3C[C@H](O)[C@@H](CO)O3)s2)c1 | 1.5 | 1.4 | . | . | . | .
Cc1cc2ncn(C3CC(=O)N(Cc4ccccc4)C3=O)c2cc1C (centres undefined) | -0.5 | 7.6 | 7.9%[0.365 µM] | -0.7% | . | 1.5%
CCCCCCOc1ccc(/C=N/NC(=O)C2CC2)cc1 | 9.3 | 4.5 | -3.8% | . | 13.4% | 2.7%
Brc1ccc(-c2ccc(/C=N/Nc3nc4ccccc4[nH]3)o2)cc1 | 6.2 | . | 4.47µM* | -4.5% | 5.01µM* | 13.0%
COc1ccc(C(CCNCc2ccc(N(C)C)cc2)C(C)C)cc1 (centres undefined) | -66.6* | . | ? | -15.6% | ? | -15.3%
CCOc1ccc2nc(N3C(=O)/C(=C/c4ccccc4)NC3=S)sc2c1 | 17.5 | 0.0 | 1.26µM* | -2.6% | 1.12µM* | 7.4%
Cc1ccc(Cc2cnc(NC(=O)/C(C#N)=C/c3ccc(-c4ccccc4[N+](=O)[O-])o3)s2)cc1 | -21.2 | 4.8 | 2.24µM* | -5.2% | 4.47µM* | -4.6%
C/C(=N\Nc1nc2ccccc2s1)c1ccc(Br)s1 | -19.2 | -7.1 | 7.08µM* | -14.0% | ? | -1.7%
O=C(N/N=C/c1c(O)ccc2ccccc12)C(=O)N1CCCC1 | -86.9* | ? | . | . | . | .
Cc1c(S(=O)(=O)NC2CCCCC2)c(=O)n(C)c(=O)n1C | 6.6 | 6.0 | . | . | . | .
Cc1cc(C)nc(Oc2ccc(Br)cc2Br)n1 | 11.5 | 16.1 | 7.4% | 7.2% | -1.8% | -5.7%
CCCCS(=O)(=O)/C=C\C=C/S(=O)(=O)CCCC | -4.9 | -4.8 | 0.708µM* | 12.9% | 0.891µM* | -4.9%
COc1ccc(/C=C\C(=O)Oc2cccc(/C=N/NC(=O)Cc3ccc(OC)c(OC)c3)c2)cc1 | -22.0 | 1.2 | -28.2% | 7.2% | 12.6µM* | -1.6%
